PostGolgi ctrl: growth of the yeast control strain, post-Golgi counter-screen; efflux-deficient yeast background strain, growth absorbance A615, 16 h; inhibition, % at 10 µM; 98,000 tested, 5% active
CYP2C19 inhib: human CYP2C19 inhibition; P33261; CYP2C19 Supersomes, luciferin-H EGE luminescence, 30 min; inhibition, % at 5 µM; 96,000 tested, 21% active; AID 778;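 active = CYP2C19 inhibition above a set limit at 5 µM in the primary screen, cut at about 50% in these data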;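 note: plate controls were negative control wells for no effect and 2.5 mM tranylcypromine positive control for full effect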
CYP2C19 activ: cytochrome P450 2C19 (human) activation; P33261; recombinant CYP2C19, luciferin-H EGE luminescence; active compounds read high; 0 = fully inhibited enzyme, 1 = untreated enzyme; activation factor at 5 µM; 96,000 tested, under 10 active; AID 1025;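 active = activation factor of at least 2 at 5 µM in the primary screen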;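 note: 0 = wells with 2.5 mM tranylcypromine and 1 = vehicle-only wells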
CYP2C9 activ: activators of human CYP2C9. activation factor at 5 µM. 96,000 tested, 1.4% active. recombinant CYP2C9, luciferin-H conversion, luminescence; active compounds read high; factor 1 = untreated enzyme, 0 = blocked. AID 1024. P11712;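 active = activation factor of 2 or more for CYP2C9 at a 5 µM dose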;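 note: 0 = sulfaphenazole-blocked wells and 1 = vehicle-only wells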
Target sequence (P11712 whole entry, looked up): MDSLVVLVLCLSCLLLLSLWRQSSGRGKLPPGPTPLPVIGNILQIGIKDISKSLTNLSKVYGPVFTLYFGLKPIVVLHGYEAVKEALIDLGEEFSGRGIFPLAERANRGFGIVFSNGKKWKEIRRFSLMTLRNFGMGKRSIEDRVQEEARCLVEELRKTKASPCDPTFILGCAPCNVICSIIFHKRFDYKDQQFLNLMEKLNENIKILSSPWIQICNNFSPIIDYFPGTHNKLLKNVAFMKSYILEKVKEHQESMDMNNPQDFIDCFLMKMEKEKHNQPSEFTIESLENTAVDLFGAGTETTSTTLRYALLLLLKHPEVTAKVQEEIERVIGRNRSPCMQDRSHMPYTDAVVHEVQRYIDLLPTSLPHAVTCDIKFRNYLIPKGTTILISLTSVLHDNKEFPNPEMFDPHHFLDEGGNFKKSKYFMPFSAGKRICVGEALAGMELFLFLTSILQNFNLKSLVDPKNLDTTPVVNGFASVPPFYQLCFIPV
PostGolgi yeast: growth inhibition of a yeast mutant, post-Golgi transport screen | post-Golgi transport phenotypic cell assay | inhibition, % at 10 µM | 98,000 tested, 0.9% active | AID 739;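 note: yeast cells grown in 1536-well plates; yeast grown about 18 h at 30C before absorbance read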
CYP2C9 inh: human CYP2C9 inhibition. AID 777. inhibition, % at 5 µM. P11712. CYP2C9 Supersomes, luciferin-H conversion, luminescence. 96,000 tested, 20% active;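 active = blocking of liver enzyme CYP2C9 beyond about 50% at 5 µM, limit read from the data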
An asterisk follows results filed as active. Rows were chosen to be rich in hits. Some 32% of all compounds tested hit in one or more screens of this group. Cut-off read from the data, not from the text of the source, unless noted: active = inhibition above about 30%; inactive = the rest.

`OCCNc1nc(N2CCN(Cc3ccccc3)CC2)nc2ccccc12` gave PostGolgi ctrl 7, CYP2C19 inhib 25, CYP2C19 activ 0.8, CYP2C9 activ 0.5, PostGolgi yeast 2 and CYP2C9 inh 54*.
Screening CCN(CC)C(=O)C(Cc1ccccc1)N1C(=O)c2ccccc2C1=O (stereo not given) returned PostGolgi ctrl 12, CYP2C19 inhib 67*, CYP2C19 activ 0.3, CYP2C9 activ 0.5, PostGolgi yeast -6 and CYP2C9 inh 53*.
CC(C)CNC(=O)c1cc(-c2ccc(Cl)c(Cl)c2)on1 was read as PostGolgi ctrl -4, CYP2C19 inhib 2, CYP2C19 activ 1, CYP2C9 activ 1, PostGolgi yeast -6 and CYP2C9 inh -2.
For CCOC(=O)CNC(=O)CSc1nc2cccnc2n1Cc1ccccc1 the results were PostGolgi ctrl -6, CYP2C19 inhib 80*, CYP2C19 activ 0.2, CYP2C9 activ 0.5, PostGolgi yeast -5 and CYP2C9 inh 47.
For CCC(C)(C)n1nnnc1C(C(C)C)N1CCC(C(N)=O)CC1 (stereo not given) the results were PostGolgi ctrl -7, CYP2C19 inhib -4, CYP2C19 activ 1, CYP2C9 activ 1, PostGolgi yeast 2 and CYP2C9 inh 2.
O=c1cc(O)nc(SCc2ccccc2)n1-c1ccc(F)cc1 was read as PostGolgi ctrl 0, CYP2C19 inhib 10, CYP2C19 activ 0.9, CYP2C9 activ 1, PostGolgi yeast 10 and CYP2C9 inh 1.
Screening C#CCN1C(=O)C(O)(CC(=O)c2cccc(OC)c2)c2ccccc21 (stereo not given) returned PostGolgi ctrl 3, CYP2C19 inhib 33, CYP2C19 activ 0.7, CYP2C9 activ 1, PostGolgi yeast -8 and CYP2C9 inh -1.
CC(C)CCn1c(SCC(=O)N2CC(=O)Nc3ccccc32)nc2scc(-c3cccs3)c2c1=O was read as PostGolgi ctrl 7, CYP2C19 inhib -6, CYP2C19 activ 1.1, CYP2C9 activ 1, PostGolgi yeast 3 and CYP2C9 inh 0.
O=C(Cn1cnc2ccccc21)NCCCN1CCOCC1 was read as PostGolgi ctrl 3, CYP2C19 inhib -9, CYP2C19 activ 1.1, CYP2C9 activ 1, PostGolgi yeast -1 and CYP2C9 inh -4.
For CC1=NOC(=O)/C1=C\c1ccc(-c2cc(Cl)ccc2Cl)o1 the results were PostGolgi ctrl 0, CYP2C19 inhib 60*, CYP2C19 activ 0.4, CYP2C9 activ 1, PostGolgi yeast 2 and CYP2C9 inh 4.
Screening CCS(=O)(=O)N1CCN(C(=O)c2cccc(OC)c2)CC1 returned PostGolgi ctrl 4, CYP2C19 inhib 29, CYP2C19 activ 0.7, CYP2C9 activ 1, PostGolgi yeast -3 and CYP2C9 inh -3.
`O=C(CCNS(=O)(=O)c1cccs1)NCc1ccco1` gave PostGolgi ctrl 2, CYP2C19 inhib 14, CYP2C19 activ 0.9, CYP2C9 activ 0.9, PostGolgi yeast 2 and CYP2C9 inh 14.
COCCNC(=O)C(c1ccc(F)cc1)N(CC1CCCO1)C(=O)CCC(=O)Nc1ccccn1 (stereo not given) was read as PostGolgi ctrl 1, CYP2C19 inhib -14, CYP2C19 activ 1.1, CYP2C9 activ 1.1, PostGolgi yeast 31* and CYP2C9 inh -15.
For CCCS(=O)(=O)c1c(S(=O)(=O)CCC)c2c(N)cccn2c1C(=O)c1ccccc1 the results were PostGolgi ctrl 8, CYP2C19 inhib 40, CYP2C19 activ 0.6, CYP2C9 activ 0.3, PostGolgi yeast -5 and CYP2C9 inh 75*.
For Cc1ccc(C(=O)OCC(=O)NCc2ccco2)cc1 the results were PostGolgi ctrl -7, CYP2C19 inhib 6, CYP2C19 activ 0.9, CYP2C9 activ 0.6, PostGolgi yeast -9 and CYP2C9 inh 38.
Screening COc1ccccc1NC(=O)CN1CCN(CC(=O)Nc2ccc(F)cc2)CC1 returned PostGolgi ctrl -4, CYP2C19 inhib 88*, CYP2C19 activ 0.1, CYP2C9 activ 0.7, PostGolgi yeast -3 and CYP2C9 inh 26.
For FC(F)(F)c1cccc(Cn2nnnc2-c2cc(Cl)cc(Cl)c2)c1 the results were PostGolgi ctrl 27, CYP2C19 inhib 89*, CYP2C19 activ 0.1, CYP2C9 activ 0.4, PostGolgi yeast 3 and CYP2C9 inh 62*.
Screening O=C(c1cc(-c2ccccc2)nc2ccccc12)N1CCOCC1 returned PostGolgi ctrl -5, CYP2C19 inhib 16, CYP2C19 activ 0.8, CYP2C9 activ 0.9, PostGolgi yeast -8 and CYP2C9 inh 8.
Screening C=CCOc1ccc(C2C(C#N)=C(N)N(Nc3ccccc3)C3=C2C(=O)CCC3)cc1OC (stereo not given) returned PostGolgi ctrl 6, CYP2C19 inhib 14, CYP2C19 activ 0.9, CYP2C9 activ 0.3, PostGolgi yeast 3 and CYP2C9 inh 70*.
`CN(C)c1nc(Oc2ccc(N)cc2)nc(N(C)C)n1` gave PostGolgi ctrl -9, CYP2C19 inhib 32, CYP2C19 activ 0.7, CYP2C9 activ 0.9, PostGolgi yeast 7 and CYP2C9 inh 14.
For CC(=O)N1CCc2cc(Br)cc(S(=O)(=O)N3CCN(C(=O)c4ccco4)CC3)c21 the results were PostGolgi ctrl 3, CYP2C19 inhib 28, CYP2C19 activ 0.7, CYP2C9 activ 0.4, PostGolgi yeast -3 and CYP2C9 inh 59*.
CC(=O)NC1CC2CCCC(C1)N2C(=O)Nc1ccc(Cl)c(C(F)(F)F)c1 (stereo not given) was read as PostGolgi ctrl -6, CYP2C19 inhib 58*, CYP2C19 activ 0.4, CYP2C9 activ 0.9, PostGolgi yeast 7 and CYP2C9 inh 12.
Screening CCCCNC(=O)c1onc(CSc2ccc(C(C)C)cc2)c1C(=O)O returned PostGolgi ctrl 2, CYP2C19 inhib 28, CYP2C19 activ 0.7, CYP2C9 activ 0.1, PostGolgi yeast -5 and CYP2C9 inh 94*.
For CN1C(=O)S/C(=C/c2cccnc2)C1=O the results were PostGolgi ctrl 21, CYP2C19 inhib -9, CYP2C19 activ 1.1, CYP2C9 activ 1, PostGolgi yeast 11 and CYP2C9 inh -1.
CN(Cc1ccc(-n2cccn2)cc1)C(=O)c1cnn2c1NC(c1ccco1)CC2C(F)(F)F (stereo not given) was read as PostGolgi ctrl 13, CYP2C19 inhib 49, CYP2C19 activ 0.5, CYP2C9 activ 0.2, PostGolgi yeast 3 and CYP2C9 inh 78*.
For COC(=O)C1CCN(C(=O)CSc2nnc(-c3ccncc3)o2)CC1 the results were PostGolgi ctrl 11, CYP2C19 inhib 15, CYP2C19 activ 0.8, CYP2C9 activ 1, PostGolgi yeast -7 and CYP2C9 inh -5.
`COc1ccc(CNC(=O)c2cnccn2)cc1` gave PostGolgi ctrl 1, CYP2C19 inhib 58*, CYP2C19 activ 0.4, CYP2C9 activ 1.3, PostGolgi yeast -1 and CYP2C9 inh -30.
Screening O=c1c2ccccc2[nH]c(=S)n1CCCN1CCOCC1 returned PostGolgi ctrl -2, CYP2C19 inhib 60*, CYP2C19 activ 0.4, CYP2C9 activ 1, PostGolgi yeast 18 and CYP2C9 inh 4.
For Brc1ccccc1OCCCN1CCOCC1 the results were PostGolgi ctrl 0 and PostGolgi yeast 10.
